Reference: PubChem BioAssay (Tox21)
“And” between values parts separate entries of the source, which are not always exact repeats. Identical values can stand only once. Inconclusive results are not listed. The source made the active and inactive calls. Unless noted, calls come from the whole dose curve.

Experiments:
[1] = Nuclear factor erythroid 2-related factor 2/antioxidant responsive element (Nrf2/ARE) small molecule agonists: luciferase reporter gene qHTS assay in human keratinocytes (AID 1919969); note: nearly all actives have a fitted effect of over 35% in size; note: potency is the fitted concentration of half-maximal effect
[2] = target: Gonadotropin-releasing hormone receptor (Homo sapiens) (UniProt P30968); experiment: Human gonadotropin-releasing hormone receptor (GnRHR) small molecule agonists, calcium flux assay in GnRHR-HEK293 cells (AID 1920063); note: nearly all actives have a fitted effect of over 35% in size; note: potency is the fitted concentration of half-maximal effect
Summary of the method: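 Agonist mode: compounds at 15 concentrations, in triplicate, went onto calcium dye-loaded GnRHR-HEK293 cells. Intracellular calcium was then followed as 480/540 nm fluorescence at 1 s intervals over 3 min.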

[3] = target: KiSS-1 receptor (Homo sapiens) (UniProt Q969F8); experiment: Human kisspeptin (KISS1R) small molecule agonists, calcium flux assay in KISS1R-HEK293 cells (AID 1920064; active = well fitted activation curve with a large enough effect in the repeat runs; note: potency is the fitted concentration of half-maximal effect)
Summary of the method: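 Agonist mode: intracellular calcium rise tracked at 1 s intervals over 3 min (480/540 nm) immediately after compound addition to dye-loaded KISS1R-HEK293 stable cells. Each compound tested at 15 concentrations in triplicate.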

[4] = G protein-coupled receptor (GPCR) small molecule agonists, calcium flux assay: HEK293 wild type cell line counter screen (AID 1920065); note: potency is the fitted concentration of half-maximal effect
Summary of the method: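 Calcium flux counter screen: compound added in agonist mode at 15 concentrations in triplicate to dye-loaded parental HEK293 cells. Fluorescence (480/540) read kinetically for 3 min; ATP served as positive control.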

[5] = p53 small molecule agonists, cell-based qHTS assay with rat liver microsomes: qHTS cell viability counter screen (AID 1963580); note: nearly all actives have a fitted effect of over 45% in size
Summary of the method: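 Luminescent ATP readout (CellTiter-Glo, 30 min at room temperature) reports viability of p53RE-bla HCT-116 cells after 16 h at 37 C with test compounds under metabolic activation by rat liver microsomes and NADPH at 0.5 mg/mL final each.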

[6] = target: 5-hydroxytryptamine receptor 2A (Homo sapiens) (UniProt P28223); experiment: 5-hydroxytryptamine receptor 2A (HTR2A) small molecule antagonists, cell-based qHTS assay (AID 1963586); note: nearly all actives have a fitted effect of over 45% in size; note: potency is the fitted concentration of half-maximal effect
Summary of the method: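 CHO cells stably expressing human HTR2A were plated for 18 h at 37 C, then loaded with calcium dye for 1 h. Compounds were preincubated 5 min at room temperature before DOI (4 nM solution) was added. Kinetic fluorescence was read for 3 min.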

[7] = target: 5-hydroxytryptamine receptor 2A (Homo sapiens) (UniProt P28223); experiment: 5-hydroxytryptamine receptor 2A (HTR2A) small molecule agonists, cell-based qHTS assay (AID 1963587); note: nearly all actives have a fitted effect of over 30% in size; note: potency is the fitted concentration of half-maximal effect
Summary of the method: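 HTR2A-CHO cells, plated 18 h at 37 C/5% CO2, dye-loaded 1 h at 37 C; compounds in DMSO added by pin tool (agonist mode). Intracellular calcium flux read as kinetic fluorescence on FDSS over 2 min at 1 s intervals.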

[8] = target: Muscarinic acetylcholine receptor M1 (Homo sapiens) (UniProt P11229); experiment: Cholinergic receptor muscarinic 1 (CHRM1) small molecule antagonists, cell-based qHTS assay (AID 1963588); note: nearly all actives have a fitted effect of over 40% in size; note: potency is the fitted concentration of half-maximal effect
Summary of the method: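 Compounds were tested at 15 concentrations in three independent runs. Dye-loaded CHRM1-CHO cells were exposed 5 min at room temperature before stimulation by acetylcholine added at 50nM. Intracellular calcium was read kinetically on FDSS for 3 min.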

[9] = target: Muscarinic acetylcholine receptor M1 (Homo sapiens) (UniProt P11229); experiment: Cholinergic receptor muscarinic 1 (CHRM1) small molecule agonists, cell-based qHTS assay (AID 1963589); note: nearly all actives have a fitted effect of over 35% in size; note: potency is the fitted concentration of half-maximal effect
Summary of the method: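 Agonist-mode calcium-flux screen: compounds at 15 concentrations, three independent runs, were pin-transferred onto dye-loaded human CHRM1-CHO cells. Fluorescence was then recorded kinetically every second over minutes.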

[10] = cAMP Responsive Elements (CRE) small molecule antagonists, cell-based qHTS assay (AID 1963591; active = well fitted inhibition curve with a large enough effect in the signal ratio in the repeat runs, not every such curve was filed as active; the % refers to the signal ratio; note: potency is the fitted concentration of half-maximal effect)
Summary of the method: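 Antagonist mode: compounds are added alongside the adenylyl cyclase activator NKH477 (0.25 uM final) to CRE-bla HEK293T cells for 3 h. LiveBLAzer FRET substrate, 2 h at room temperature, reports bla expression.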

[11] = target: Beta-2 adrenergic receptor (Homo sapiens) (UniProt P07550); experiment: Adrenergic beta2 receptor (ADRB2) small molecule antagonists, cell-based qHTS assay (AID 1963592); note: series mostly up to about 92 µM; nearly all actives have a fitted effect of over 50% in size
Summary of the method: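 Assay format: CHO-ADRB2 cells, 18-20hr seeding at 37C/5% CO2, then compound plus 1nM isoproterenol agonist mix for 0.5hr RT. Homogeneous time-resolved fluorescence cAMP detection after 1hr, expressed as 665/615 nm ratio.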

[12] = target: D(2) dopamine receptor (Homo sapiens) (UniProt P14416); experiment: Dopamine D2 receptor (DRD2) small molecule agonists, cell-based qHTS assay (AID 1963594); note: nearly all actives have a fitted effect of over 35% in size
Summary of the method: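 HEK293 cells stably expressing DRD2 were cultured 24 h at 37 C, then given Ro20-1724 (0.1 mM final) and compounds for 10 min at room temperature. NKH477 (200nM) was then added for 30 min. cAMP was read by HTRF.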

[13] = target: D(2) dopamine receptor (Homo sapiens) (UniProt P14416); experiment: Dopamine D2 receptor (DRD2) small molecule antagonists, cell-based qHTS assay (AID 1963595; active = well fitted inhibition curve with a large enough effect in the signal ratio in the repeat runs, with a control signal flat; the % refers to the signal ratio; note: potency is the fitted concentration of half-maximal effect)
Summary of the method: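 HTRF cAMP read-out at 665 and 620 nm emission (340 nm excitation). Antagonist mode: compounds were tested against 12 nM quinpirole in DRD2-HEK293 cells, with 200 nM NKH477 raising cAMP and 0.1 mM Ro20-1724 blocking its breakdown.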

[14] = p53 small molecule agonists, cell-based qHTS assay with human liver microsomes (AID 1963577);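 note: p53 response element beta-lactamase reporter cells with liver microsomes plus NADPH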
Summary of the method: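 Steps: plate p53RE-bla cells, incubate 5 h at 37 C; add compound in DMSO; add microsomes (0.5 mg/mL final) and NADPH (0.5 mg/mL final); incubate 16 h at 37 C; add LiveBLAzer, 2 h RT; read fluorescence.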

[15] = p53 small molecule agonists, cell-based qHTS assay with rat liver microsomes (AID 1963578)
Summary of the method: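 Metabolic activation is supplied by rat liver microsomes with NADPH (each 0.5 mg/mL final). p53RE-bla cells incubate with compound 16 h at 37 C; reporter activity is measured by LiveBLAzer fluorescence.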

[16] = p53 small molecule agonists, cell-based qHTS assay with human liver microsomes: qHTS cell viability counter screen (AID 1963579); note: nearly all actives have a fitted effect of over 45% in size
Summary of the method: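 After the 460/530 nm beta-lactamase read, CellTiter-Glo was added to the same wells and luminescence measured after 30 min at room temperature, giving viability of p53RE-bla cells treated 16 h with compounds plus microsomes and NADPH.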

[17] = p53 small molecule agonists, cell-based qHTS assay: qHTS cell viability counter screen (AID 1963581); note: nearly all actives have a fitted effect of over 45% in size
Summary of the method: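 Counter screen read by CellTiter-Glo luminescence (ATP content, 30 min at room temperature), run in the same wells as the beta-lactamase reporter read. HCT-116 p53RE-bla cells saw compounds for 16 h at 37 C.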

[18] = p53 small molecule agonists, cell-based qHTS assay (AID 1963582; active = well fitted activation curve with a large enough effect in the signal ratio in the repeat runs, not every such curve was filed as active; the % refers to the signal ratio)
Summary of the method: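 Read-out is beta-lactamase FRET fluorescence after 2 h at room temperature with LiveBLAzer B/G substrate. p53 response element-bla cells were treated 16 h at 37 C with compounds in DMSO, added 5 h after seeding.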

[19] = cAMP Responsive Elements (CRE) small molecule agonists, cell-based qHTS assay (AID 1963590)
Summary of the method: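 Agonist mode: compound added to CRE-bla HEK 293T cells (2,000/well, 18 h after plating) for 3 h at 37 C/5% CO2. Reporter activity detected via FRET beta-lactamase substrate, 2 h room-temperature loading.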

[20] = target: Beta-2 adrenergic receptor (Homo sapiens) (UniProt P07550); experiment: Adrenergic beta2 receptor (ADRB2) small molecule agonists, cell-based qHTS assay (AID 1963593);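 note: CHO cells stably overexpressing human ADRB2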
Summary of the method: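 CHO cells stably over-expressing ADRB2 were plated overnight at 37C, then dosed with compounds plus a stimulation mix containing 100uM IBMX and 25uM Ro-20-1724 for 0.5hr at room temperature. cAMP was measured by HTRF competition, 1hr.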

Measured: Potency

Chain of KiSS-1 receptor (Homo sapiens) (Q969F8 whole entry, looked up): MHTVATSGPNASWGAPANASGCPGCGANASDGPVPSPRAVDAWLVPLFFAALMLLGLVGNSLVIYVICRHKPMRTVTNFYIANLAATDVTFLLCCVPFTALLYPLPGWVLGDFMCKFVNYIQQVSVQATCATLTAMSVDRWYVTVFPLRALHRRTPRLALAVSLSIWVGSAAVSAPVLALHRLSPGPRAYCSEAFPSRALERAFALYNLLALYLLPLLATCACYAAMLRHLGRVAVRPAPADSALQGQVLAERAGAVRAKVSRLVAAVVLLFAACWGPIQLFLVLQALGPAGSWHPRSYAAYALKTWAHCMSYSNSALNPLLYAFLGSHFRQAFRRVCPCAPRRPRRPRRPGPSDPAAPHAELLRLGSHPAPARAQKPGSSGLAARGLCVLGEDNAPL
Chain of 5-hydroxytryptamine receptor 2A (Homo sapiens) (P28223 whole entry, looked up): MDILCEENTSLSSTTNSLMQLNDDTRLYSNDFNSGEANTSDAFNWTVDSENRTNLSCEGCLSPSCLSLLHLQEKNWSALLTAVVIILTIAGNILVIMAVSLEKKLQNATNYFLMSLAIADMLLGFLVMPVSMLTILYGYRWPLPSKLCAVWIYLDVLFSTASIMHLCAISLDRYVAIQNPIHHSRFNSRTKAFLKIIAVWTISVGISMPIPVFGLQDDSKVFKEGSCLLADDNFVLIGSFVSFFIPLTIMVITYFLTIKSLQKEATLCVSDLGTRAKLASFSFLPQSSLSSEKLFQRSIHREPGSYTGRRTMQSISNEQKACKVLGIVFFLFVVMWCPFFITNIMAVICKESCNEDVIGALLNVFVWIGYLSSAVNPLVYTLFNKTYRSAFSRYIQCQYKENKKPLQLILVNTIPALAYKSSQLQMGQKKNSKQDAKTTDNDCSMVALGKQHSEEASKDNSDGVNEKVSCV
Chain of Muscarinic acetylcholine receptor M1 (Homo sapiens) (P11229 whole entry, looked up): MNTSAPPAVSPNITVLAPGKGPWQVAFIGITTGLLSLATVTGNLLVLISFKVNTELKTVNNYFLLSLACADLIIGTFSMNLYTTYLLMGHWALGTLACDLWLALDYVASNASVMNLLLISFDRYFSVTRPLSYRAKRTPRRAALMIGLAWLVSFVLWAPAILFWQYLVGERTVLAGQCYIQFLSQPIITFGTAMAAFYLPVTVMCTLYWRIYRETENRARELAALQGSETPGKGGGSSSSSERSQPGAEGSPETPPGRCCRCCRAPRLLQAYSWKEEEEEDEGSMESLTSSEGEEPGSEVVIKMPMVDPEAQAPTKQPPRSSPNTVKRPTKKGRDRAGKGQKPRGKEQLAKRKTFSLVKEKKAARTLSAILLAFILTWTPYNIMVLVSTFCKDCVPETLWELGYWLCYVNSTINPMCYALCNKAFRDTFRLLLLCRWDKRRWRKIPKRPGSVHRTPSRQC
Chain of D(2) dopamine receptor (Homo sapiens) (P14416 whole entry, looked up): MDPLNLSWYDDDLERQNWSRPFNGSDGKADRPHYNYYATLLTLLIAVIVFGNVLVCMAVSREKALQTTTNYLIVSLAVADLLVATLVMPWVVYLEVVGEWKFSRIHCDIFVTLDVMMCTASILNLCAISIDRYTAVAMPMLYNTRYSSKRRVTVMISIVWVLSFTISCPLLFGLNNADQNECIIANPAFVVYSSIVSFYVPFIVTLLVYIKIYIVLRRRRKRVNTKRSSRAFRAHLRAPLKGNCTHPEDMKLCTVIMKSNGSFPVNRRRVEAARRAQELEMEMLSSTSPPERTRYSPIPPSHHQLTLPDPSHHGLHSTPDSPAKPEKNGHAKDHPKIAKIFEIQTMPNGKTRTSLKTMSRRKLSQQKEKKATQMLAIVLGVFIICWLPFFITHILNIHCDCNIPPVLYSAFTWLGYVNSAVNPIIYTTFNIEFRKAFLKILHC
Chain of Gonadotropin-releasing hormone receptor (Homo sapiens) (P30968 whole entry, looked up): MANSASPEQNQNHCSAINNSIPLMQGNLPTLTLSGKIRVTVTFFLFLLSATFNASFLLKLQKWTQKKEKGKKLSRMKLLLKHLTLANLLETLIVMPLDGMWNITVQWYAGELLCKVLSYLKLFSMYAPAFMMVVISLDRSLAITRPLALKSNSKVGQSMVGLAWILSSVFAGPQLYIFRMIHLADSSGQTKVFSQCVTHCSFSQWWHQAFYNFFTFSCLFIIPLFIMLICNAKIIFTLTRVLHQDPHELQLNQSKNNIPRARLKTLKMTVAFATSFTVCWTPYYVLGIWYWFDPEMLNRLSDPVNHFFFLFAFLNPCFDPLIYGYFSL
Chain of Beta-2 adrenergic receptor (Homo sapiens) (P07550 whole entry, looked up): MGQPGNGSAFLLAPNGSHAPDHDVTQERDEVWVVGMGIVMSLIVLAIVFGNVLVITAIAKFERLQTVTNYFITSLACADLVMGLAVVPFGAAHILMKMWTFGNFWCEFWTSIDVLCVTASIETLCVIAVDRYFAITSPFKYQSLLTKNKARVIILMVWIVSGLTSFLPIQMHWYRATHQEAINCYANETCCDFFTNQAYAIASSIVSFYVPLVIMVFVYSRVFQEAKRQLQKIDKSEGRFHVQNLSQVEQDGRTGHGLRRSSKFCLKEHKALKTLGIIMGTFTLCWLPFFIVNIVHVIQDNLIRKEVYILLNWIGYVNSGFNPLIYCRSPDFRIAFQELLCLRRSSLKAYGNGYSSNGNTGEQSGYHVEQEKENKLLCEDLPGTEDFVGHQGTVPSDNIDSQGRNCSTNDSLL

O=C1C(I)=CC(=C(c2cc(I)c(O)c(I)c2)c2ccccc2C(=O)O)C=C1I
not listed: [14] | [15] | [16] | [17] | [18] | [19] | [20]
inactive: all other assays above

Nc1nc(N)c(N)c(N)n1
active: [2] 39.1 µM | [4] 39.1 µM | [7] 43.9 µM | [9] 55.2 µM
not listed: [3] | [6] | [12] | [13] | [20]
inactive: all other assays above

c1ccc2c(c1)cc1ccc3cccc4ccc2c1c34
inactive: [1] | [2] | [3] | [4] | [5] | [17] | [20] | [12] | [13]

CSC(=O)c1c(C(F)F)nc(C(F)(F)F)c(C(=O)SC)c1CC(C)C
inactive: [2] | [3] | [4] | [15] | [5] | [17] | [7] | [9] | [10] | [11] | [12]

CC(Cl)CN(C)C (stereo not given)
not listed: [1] | [11]
inactive: all other assays above

Cc1ccccc1
inactive: [1] | [14] | [15] | [16] | [5] | [17] | [18]

CC(C)(C)C(O)C(Oc1ccc(-c2ccccc2)cc1)n1cncn1 (stereo not given)
not listed: [1] | [5] | [7] | [20]
inactive: all other assays above

COCC(C)N(C(=O)CCl)c1c(C)csc1C (stereo not given)
not listed: [1] | [7] | [15]
inactive: all other assays above

ClC1=C(Cl)[C@]2(Cl)[C@@H]3[C@H]4C[C@H]([C@@H]5O[C@H]45)[C@@H]3[C@@]1(Cl)C2(Cl)Cl
inactive: [2] | [3] | [4] | [14] | [15] | [16] | [5] | [17] | [18] | [12]

CCC(C)Nc1c([N+](=O)[O-])cc(C(C)(C)C)cc1[N+](=O)[O-] (stereo not given)
active: [1] 54.5 µM
not listed: [2] | [6] | [14] | [15] | [18] | [20]
inactive: all other assays above

c1cc[c]([Hg][c]2ccccc2)cc1
inactive: [2] | [3] | [4] | [14] | [6] | [7] | [8] | [9] | [12]
active: [13] 4.33 µM

C[C@H]1CCC[C@H](O)CCCCCc2cc(O)cc(O)c2C(=O)O1
not listed: [1] | [6] | [7] | [9] | [11] | [14] | [19] | [20]
inactive: all other assays above

CC(C)C(Nc1ccc(C(F)(F)F)cc1Cl)C(=O)OC(C#N)c1cccc(Oc2ccccc2)c1 (stereo not given)
not listed: [1] | [6] | [16] | [18] | [19] | [20]
inactive: all other assays above

CC(=O)OC(c1ccccc1)C(Cl)(Cl)Cl (stereo not given)
not listed: [1] | [6]
inactive: all other assays above

CCCCCCBr
not listed: [1] | [5] | [11] | [15] | [20]
inactive: all other assays above

NCCCNCCCN
active: [8] 38.1 µM
not listed: [1]
inactive: all other assays above

COP(=O)(OC)OC(Br)C(Cl)(Cl)Br (stereo not given)
active: [1] 27.3 µM and 54.5 µM
not listed: [2] | [14] | [15] | [18]
inactive: all other assays above

O=S(=O)(c1ccc(Cl)cc1)c1ccc(Cl)cc1
active: [6] 10.7 µM
inactive: [1] | [3] | [4] | [15] | [16] | [9] | [19] | [11] | [12]

O=C(O)COc1ccc(Cl)cc1
not listed: [2] | [6] | [9] | [10] | [14] | [19]
inactive: all other assays above

CCC(C)c1cccc(C(C)CC)c1O (stereo not given)
not listed: [1] | [5] | [6] | [8] | [10] | [19] | [20]
inactive: all other assays above

CCCCCCC[CH2][Sn]([Cl])([Cl])[CH2]CCCCCCC
active: [3] 48.9 µM
not listed: [1] | [5] | [10] | [18] | [20]
inactive: all other assays above

CCCCCCCc1ccc(O)cc1
inactive: [3] | [4] | [5] | [17] | [6] | [7] | [19] | [11] | [20] | [12]
active: [1] 24.3 µM | [10] 68.6 µM

C=CC(C)(CCC=C(C)C)OC(=O)c1ccccc1N (stereo not given)
not listed: [1] | [6] | [20]
inactive: all other assays above
